Data from PubChem BioAssay AID1942 (Johns Hopkins Ion Channel Center, 2009).
About 580 (24%) of roughly 2,400 compounds were called active.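 Rule for the calls: active = activity change at or above the mean plus 3 SD of buffer wells without dofetilide, per plate; inactive = the rest.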 A selection follows.

target: Potassium voltage-gated channel subfamily KQT member 2 (Rattus norvegicus) (UniProt O88943); assay: KCNQ2 potentiation in CHO cells – cell-based, FluxOR thallium flux, counter-screen for hERG block protector project, confirmation (AID 1942); conditions: FluxOR thallium flux fluorescence, at 10 µM, active compounds read high;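 note: normalized value minus buffer-control mean plus three SD of buffer wells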
Sequence (O88943 whole entry, looked up): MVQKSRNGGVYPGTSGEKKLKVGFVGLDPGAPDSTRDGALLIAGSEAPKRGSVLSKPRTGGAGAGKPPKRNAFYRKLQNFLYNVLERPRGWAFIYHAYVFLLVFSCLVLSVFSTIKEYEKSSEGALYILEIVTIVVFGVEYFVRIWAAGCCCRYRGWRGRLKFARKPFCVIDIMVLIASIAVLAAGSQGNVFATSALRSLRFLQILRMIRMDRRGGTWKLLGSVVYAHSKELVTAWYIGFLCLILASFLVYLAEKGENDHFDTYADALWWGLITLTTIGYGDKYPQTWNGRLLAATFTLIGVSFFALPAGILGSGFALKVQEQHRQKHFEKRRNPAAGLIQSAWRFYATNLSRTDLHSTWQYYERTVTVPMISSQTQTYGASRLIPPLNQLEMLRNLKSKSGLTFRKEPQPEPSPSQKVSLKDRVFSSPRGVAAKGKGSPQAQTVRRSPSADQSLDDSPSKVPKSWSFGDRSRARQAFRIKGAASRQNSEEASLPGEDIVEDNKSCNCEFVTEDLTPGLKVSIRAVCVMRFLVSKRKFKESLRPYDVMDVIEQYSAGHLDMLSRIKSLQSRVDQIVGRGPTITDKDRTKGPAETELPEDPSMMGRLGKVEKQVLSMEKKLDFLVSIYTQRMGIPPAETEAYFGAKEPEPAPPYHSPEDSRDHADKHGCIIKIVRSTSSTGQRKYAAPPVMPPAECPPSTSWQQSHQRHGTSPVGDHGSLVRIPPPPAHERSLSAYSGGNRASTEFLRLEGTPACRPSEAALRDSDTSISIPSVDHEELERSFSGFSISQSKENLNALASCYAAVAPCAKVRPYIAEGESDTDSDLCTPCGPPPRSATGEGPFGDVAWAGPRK

Compound | activity change, less the hit threshold
CCc1nc2sc3c(c2c(=S)[nH]1)CC(C)(C)OC3 | -13.3% (inactive)
CCOC(=O)NC(=S)Nc1ccc(C(C)(C)C)cc1 | 1% (active)
Cc1ccc(C(C)NC(=O)c2cccs2)cc1C (configuration not stated) | 4% (active)
CCOc1nc(-c2ccccc2)ccc1-c1noc(COC)n1 | -13.5% (inactive)
CCC1CCCCN1C(=S)NC(=O)c1cccs1 (configuration not stated) | -4.1% (inactive)
c1ccc(-c2ccnc3nc(N4CCN(c5ccccc5)CC4)nn23)cc1 | -26.3% (inactive)
O=C(Nn1c(O)c(C=C2N=c3ccccc3=N2)sc1=S)c1cccc(Cl)c1 | -23.1% (inactive)
O=C1CN(S(=O)(=O)c2ccccc2)CC(=O)N1CCc1ccccc1 | -18.7% (inactive)
COc1ccccc1Nc1nnc(SCC(=O)Nc2nc(-c3ccc(F)cc3)cs2)s1 | -22.3% (inactive)
CCCCNC(=S)N/N=C/C1=CCC2CC1C2(C)C (configuration not stated) | -17.2% (inactive)
O=C(OCCNc1ccc(C(F)(F)F)cc1[N+](=O)[O-])c1cc2ccccc2oc1=O | -14.3% (inactive)
Cc1nc2c(C(=O)NCc3cccs3)cnn2c(C)c1Cc1ccccc1 | -25.2% (inactive)
CCC1=NN(C(=O)c2ccc(Cl)cc2)C(O)(c2ccc(C)cc2)C1 (configuration not stated) | -12.6% (inactive)
CCN(/N=C/c1ccc(Cl)cc1)c1cc(=O)n(C)c(=O)[nH]1 | -19% (inactive)
COc1ccc(-c2cc(C(F)(F)F)nc(N3CCCCC3)n2)cc1OC | -16.3% (inactive)
CC(C)(C)c1ccc(C(=O)NC(=S)N2CCCCCC2)cc1 | 18.8% (active)
O=C(Cc1ccccc1)Nn1c(-c2ccccc2)nc2ccccc2c1=O | 29.9% (active)
c1ccc(-c2n[nH]c(-c3ccccn3)n2)cc1 | 5.9% (active)
C/C(=C/CCC(C)[C@H]1CC[C@@]2(C)C3=C(CC[C@]12C)[C@@]1(C)CCC(=O)C(C)(C)[C@@H]1CC3)C(=O)O (some centres not stated) | -36.3% (inactive)
COc1ccc(C(=O)CC(=O)C(=O)Nc2ccc(C)c(C)c2)cc1 | -11.4% (inactive)
O=C(/C=C/c1ccccc1Cl)c1ccccc(=O)c1O | 30.9% (active)
Cc1ccc(C)c(OCc2cc(C(=O)N3CCNC(=O)C3)no2)c1 | -16% (inactive)
O=C(N/N=C/c1ccsc1)C1CC1 | -15.9% (inactive)
Cc1cnc(C(=O)Nc2nccs2)cn1 | -18.4% (inactive)
O=C(O)Cc1sc(-c2ccc(Cl)cc2)nc1-c1ccccc1 | -19.7% (inactive)
CC(=O)N1CCCc2cc(S(=O)(=O)NCc3ccc(C)cc3)ccc21 | -9.9% (inactive)

Compound | activity change, less the hit threshold
CCc1ccc(C(C)NC(=O)C2CCCC2)cc1 (configuration not stated) | 14.8% (active)
O=C(NC(=S)Nc1cccc(Cl)c1)c1cncc(Br)c1 | -16.1% (inactive)
COc1cc2c(=O)nc3n(c2cc1OC)C(c1ccccc1)N=C(N)N3 (configuration not stated) | -18.8% (inactive)
CCSc1nnc(NC(=O)Cn2cnc3c2c(=O)n(C)c(=O)n3C)s1 | -15.7% (inactive)
S=c1nc(Cc2ccccc2)[nH]c2ccccc12 | 76.9% (active)
CC1CCN(C(=S)NC(=O)c2cccc([N+](=O)[O-])c2)CC1 | 5.8% (active)
CC1Cc2ccccc2N1C(=S)NC(=O)c1ccco1 (configuration not stated) | -3.3% (inactive)
CCOc1ccc(NC(=S)NC(=O)c2ccco2)cc1 | 8% (active)
Fc1ccc(N2CCN(c3ccc4c(C(F)(F)F)cc(C(F)(F)F)nc4n3)CC2)cc1 | -19.8% (inactive)
CCCOc1ccc(-c2c(C(=O)N/N=C/c3ccccc3OCC)nnn2-c2nonc2N)cc1 | -19.7% (inactive)
O=C(COc1ccc(S(=O)(=O)NCc2ccccc2)cc1Cl)NCC1CCCO1 (configuration not stated) | -14.4% (inactive)
CCOC(=O)C1=C(N)Oc2cc(O)ccc2C1c1cccnc1 (configuration not stated) | -24.7% (inactive)
O=C(CNCC1CCCO1)N1CCCCCC1 (configuration not stated) | -15.5% (inactive)
Cc1ccc(NC(=O)CN2C(=O)S/C(=C/c3ccc(-c4cc(C(=O)O)ccc4C)o3)C2=O)cc1C | -24.7% (inactive)
O=C1c2ccccc2C(=O)N1Cc1cc(-c2ccccc2Cl)no1 | -14.4% (inactive)
Cn1c(CNC(=O)c2ccccc2F)nnc1SCc1nc2ccccc2c(=O)[nH]1 | -4.7% (inactive)
O=c1cc(-c2ccccc2)cc(-c2ccccc2)n1O | 57.6% (active)
CC1=CCC[C@@H]2[C@@](C)(CC/C(C)=C/C(=O)O)[C@H](C)CC[C@@]12C | -3.2% (inactive)
COc1cccc2sc(Nc3nnc(-c4cccs4)o3)nc12 | 53.9% (active)
Cn1cc(/C=N/n2cnc3scc(-c4ccc(Cl)cc4)c3c2=O)c2ccccc21 | -18.8% (inactive)
COc1ccc(NC(=O)C2CCN(S(=O)(=O)c3cn(C)nc3C)CC2)cc1 | -13.2% (inactive)
O=c1c2cc(Br)ccc2nc(-c2ccccc2)n1O | 36.9% (active)
CCCCCCCc1c(O)nc(SCC(=O)O)[nH]c1=O | -8.4% (inactive)
O=C(O)c1cc(N/N=C/c2ccc(-c3ccccc3)cc2)ccc1Cl | -22.4% (inactive)
CN(C(=O)c1cnccn1)c1nnc(-c2cnccn2)s1 | -25.3% (inactive)
Cc1ccc(NS(=O)(=O)c2ccc(NC(=O)c3ccccc3C(=O)O)cc2)cc1C | -17% (inactive)

Compound | activity change, less the hit threshold
N#Cc1c(-c2ccc(Cl)cc2)cc(-c2cccs2)nc1SCC(=O)O | -24.7% (inactive)
O=c1c2cccnc2[nH]c(=S)n1CCC1=CCCCC1 | 48.1% (active)
Cc1ccc2nc(NC(=S)NC(=O)c3cccs3)sc2c1 | 5.5% (active)
O=C(Nc1nc(=O)c2ccccc2s1)c1ccc(Cl)cc1 | -5.6% (inactive)
Cc1ccc(S(=O)(=O)NC(=S)NC2CCCCC2)cc1 | -11.5% (inactive)
CCC1(c2ccccc2)NC(=S)N(c2ccc(C)c(C)c2)N1 (configuration not stated) | 111% (active)
O=C(CCc1nc(-c2ccccc2)no1)N1CCCC1 | -20.7% (inactive)
Cc1ccc(Oc2ccc(OCC(=O)NC(CC(C)C)C(=O)O)cc2)cc1 (configuration not stated) | -14.9% (inactive)
CC(C)(C)c1cc(CCC(=O)NCc2ccncc2)cc(C(C)(C)C)c1O | -15.7% (inactive)
O=C(NC(=S)Nc1ccccc1)c1cncc(C#Cc2ccccc2)c1 | -13% (inactive)
COCCCNC(=O)CC(NS(=O)(=O)c1ccc(F)cc1)c1ccc(OC)cc1 (configuration not stated) | -22.5% (inactive)
CCOC(=O)c1c(C)[nH]c(C)c1S(=O)(=O)N1CCCCC1 | -11% (inactive)
Cc1ccc2c(c1)c1c(n2CC(O)Cn2nc(C)c(Br)c2C)CCCC1 (configuration not stated) | -17.5% (inactive)
Cc1cc(C)c2nc(NC(=O)CN3C(=O)NC4(CCCC4)C3=O)sc2c1 | -9% (inactive)
CC(=O)c1ccc2c(c1)OCCOCCOCCO2 | -20.1% (inactive)
O=C(NCc1ccco1)c1ccc(OCC2CCCO2)cc1 (configuration not stated) | -26.4% (inactive)
CC(C)c1nc2sc3c(=S)nc[nH]c3c2c2c1CCC2 | 14.2% (active)
CCOc1ccc(CCNC(=O)Nc2ccccc2C)cc1OCC | -14.3% (inactive)
Cc1ccc(NC(=S)NC(=O)c2sc3ccccc3c2Cl)c(C(=O)O)c1 | 13.9% (active)
Cc1ccc(C)c(/C=C/C(=O)c2ccccc(=O)c2O)c1 | 29.3% (active)
O=C(COC(=O)/C=C/c1ccc2c(c1)OCO2)NC1CC1 | -11.4% (inactive)
Cc1ccccc1C(=O)NNC(=O)C(=O)Nc1cccc(Cl)c1C | 17.7% (active)
CCC(=O)NC(=S)NNC(=O)c1ccccc1[N+](=O)[O-] | -19.6% (inactive)
Cc1ccc(C(=O)N/N=C(/CC(=O)c2cccs2)C(F)(F)F)cc1 | 5.2% (active)
O=c1c(-c2ccc(Cl)cc2)[n+]([O-])c2ccccc2n1O | 92.9% (active)
CC1=NNC(=O)C1CC(=O)N/N=C/C=C/c1ccccc1 (configuration not stated) | -21.4% (inactive)

Compound | activity change, less the hit threshold
CCOc1ccc(NC(=O)C2C(C(=O)O)C3(Cl)C(Cl)=C(Cl)C2(Cl)C3(Cl)Cl)cc1 (configuration not stated) | -15.5% (inactive)
COc1ccc(-n2nc(C(=O)NCC(=O)NCc3ccc(F)cc3)c3ccccc3c2=O)cc1OC | -10.3% (inactive)
CC(C)C12CN3CC(C(C)C)(CN(C1)C31C(=O)Nc3ccccc31)C2=O (configuration not stated) | -24.3% (inactive)
Cc1ccc(Nc2nc(-c3cccs3)cs2)nc1 | -16.1% (inactive)
O=C1CN(C(=O)COc2ccccc2F)c2ccccc2N1 | -18.7% (inactive)
O=C(O)c1ccccc1NC(=O)c1cc2ccccc2oc1=O | -5.1% (inactive)
Cc1nnc(SCC2=C(C(=O)O)N3C(=O)C(NC(=O)Cn4nc(C(F)F)cc4C)C3SC2)s1 (configuration not stated) | -16.5% (inactive)
Nc1ccc2c(c1)C(=O)C(=O)c1ccccc1-2 | -3.9% (inactive)
Cc1ccc(C)c(NC(=O)CCN2C(=O)[C@@H]3Cc4ccccc4CN3C2=O)c1 | -23.4% (inactive)
COc1ccccc1NC(=O)C1CCCN1C(=O)Nc1ccc(F)cc1 (configuration not stated) | -19.8% (inactive)
CCN(CC)CCCNC(=O)c1cn(-c2cccc(OC)c2)c(=O)c2ccccc12 | -18.5% (inactive)
COc1ccc(C(=O)NNC(=O)C(=O)Nc2ccc(C)c(Cl)c2)cc1 | -0.2% (inactive)
COc1ccc(CCNC(=O)Cn2c(=O)n(-c3ccc(F)cc3)c(=O)c3sccc32)cc1OC | -19.4% (inactive)
Cc1cc(C)cc(OCc2nnc(SCC(=O)Nc3ccccc3)o2)c1 | -16.8% (inactive)
CCOc1ccccc1NC(=O)C(=O)CC(=O)c1cccc(OC)c1 | -8.6% (inactive)
CCSc1nc2c(c(=O)[nH]1)C(c1ccc(C)cc1)C1=C(CCCC1=O)N2 (configuration not stated) | -8.9% (inactive)
O=C(NC(=S)Nc1nc2c(s1)CSc1ccccc1-2)c1ccccc1 | -2.4% (inactive)
Cc1ccc(-c2nnn(CC(=O)N(CC3CCCO3)C(C(=O)NC3CCCC3)c3ccc(O)cc3)n2)o1 (configuration not stated) | -15.8% (inactive)
CS(=O)(=O)N(Cc1ccccc1)c1ccc(C(=O)Nc2ccc(C(N)=O)cc2)cc1 | -23.7% (inactive)
O=C(N/N=C/c1ccccn1)c1cc(-c2ccc(Br)cc2)nc2ccccc12 | -26.1% (inactive)
COC(=O)CC1C(=O)NCCN1C(=S)NC(=O)c1sc2ccccc2c1Cl (configuration not stated) | -11.2% (inactive)
COC(=O)c1ccccc1NC(=O)C1CCCN(S(C)(=O)=O)C1 (configuration not stated) | -18.8% (inactive)
Cc1nn(CC(=O)Nc2ccc(C(=O)N3CCCC3)cc2)c(=O)c2ccccc12 | 11.5% (active)
O=C(CN1C(=O)S/C(=C\c2cccs2)C1=O)Nc1ccc(O)c(C(=O)O)c1 | -14% (inactive)
